The campaign covered roughly 69,000 compounds. About 950 (1.4%) showed an effect of 50% or more. For the sample, strong results were picked, then their nearest neighbours and some compounds at random.
These compounds were tested on Mycobacterium tuberculosis (assay: Cornell M. t heat shock assay; note: in the data most compounds retested in dose-response had high values).
Format: functional, organism-based
Set-up: dose or concentration left out as unconfirmed

SMILES | Percent Effect
Cc1cnn(CCNCc2csc(-c3ccc(C)o3)n2)c1 | 64.15%
CN(C)CCOCC1CN(Cc2ccccn2)Cc2nnn(C)c21.O=C(O)C(F)(F)F.O=C(O)C(F)(F)F.O=C(O)C(F)(F)F (configuration not stated) | -27.07%
Cc1cccc(CC(=O)N2CCN(c3nccn3C)CC2)c1.Cl | -13.18%
COc1cccc(CN2CC(O)CN(C(=O)C(C)(C)C)CC2=O)c1OC (configuration not stated) | 90.93%
CNC(=O)CNCc1c[nH]nc1-c1cc2ccccc2o1.Cl | 4.817%
COCCN(CCOC)Cc1nc2c(cnn2C)c(=O)[nH]1 | -10.64%
O=C(NC1CCC1)[C@H]1C[C@@H]2CN(C(=O)Nc3ccc(F)cc3)C[C@H]1O2 | -5.328%
CC(C)(CO)CNC(=O)c1cc(-c2cc[nH]n2)n2ccccc12.O=C(O)C(F)(F)F | 10.76%
CN1CCCC(c2n[nH]c3ncccc23)C1 (configuration not stated) | -10.45%
COCCn1c(-c2cccc(OC)c2)cnc1NC(=O)NCC(C)C | 22.14%
Cc1ccc(CN2CCC3(CC2)CCN(C(=O)c2cccnc2)C3)o1.O=C(O)C(F)(F)F | 41.04%
Cc1ccc2nc(CN(C)Cc3n[nH]c4c3CCCCC4)[nH]c2c1C | 106.9%
Cl.FC(F)CNc1cnc(C2CCNCC2)cn1 | 9.975%
CC1Cc2cc(-c3cncn3CC(=O)NC(C)(C)C)ccc2N1C.Cl (configuration not stated) | -7.03%
CCCOc1ccc(CNc2cncc(-n3cccn3)n2)cc1 | 63.69%
CC(C)OCc1ncn2c1CN(Cc1ccc(F)cc1)CCC2.O=C(O)C(F)(F)F | -13.8%
O=C(c1cscn1)N1CC[C@H]2C[C@H](c3nnc(C4CC4)o3)O[C@@H]2C1 | 27.2%
CN1CCOCC2(CCCN(C(=O)c3cnccn3)C2)C1.O=C(O)C(F)(F)F (configuration not stated) | -11.83%
NC(=O)N1CCC2(CC1)CN(Cc1cccnc1)C(=O)CO2.O=C(O)C(F)(F)F | -31.58%
CC(O)c1cccc(Nc2nc(NCCO)c3ccccc3n2)c1 (configuration not stated) | 10.04%
OC1(c2ccccc2F)CCN(Cc2ccccc2N2CCCC2)CC1 | -5.486%
Cc1ccc(CN2CC(O)CN(C(=O)OCC(C)C)CC2=O)cc1 (configuration not stated) | 52.29%
CN(C)Cc1cc(=O)n2c(n1)CN(CC1CC1)CCC2 | -15.16%

SMILES | Percent Effect
CNc1oc(-c2ccc(OC)c(S(=O)(=O)N(C)C)c2)nc1C#N | 4.952%
CC(=O)N1CCN(Cc2ccccn2)CC2(CC(=O)N(C)C2)C1.O=C(O)C(F)(F)F.O=C(O)C(F)(F)F (configuration not stated) | -32.82%
CC(=O)N1CCC2(CC1)CNc1c(F)cccc12.Cl | 12.35%
CC(C)Cn1c(=O)nc2n1C(=O)N(c1ccc(F)cc1)C2 | 4.992%
COCCn1ccnc1CN(Cc1ccccn1)Cc1sccc1C | 88.17%
O=C(O)Cn1ccc(=O)c2ccc(Cl)cc21 | -0.616%
CCc1cnc(CN(C)C2CCN(CC(=O)Nc3nccs3)C2)o1 (configuration not stated) | 61.16%
CN(C)S(=O)(=O)NCc1nc(-c2cccc(F)c2)c(-c2ccccn2)[nH]1 | 62.81%
CN(C)C(=O)CNC(=O)c1ccc2ccc(N(C)CC3CC3)n2c1 | 51.54%
O=C(NC1CC1)[C@H]1C[C@@H]2CCN(CCc3ccccc3)C[C@H]2O1.O=C(O)C(F)(F)F | -1.701%
Cc1cnn(CC2CCCCN2Cc2nccn2CC(F)(F)F)c1 (configuration not stated) | 52.97%
Cc1oc(-c2nc(C#N)c(NC(C)(C)C)o2)cc1S(=O)(=O)N1CCCC1 | 1.248%
Fc1ccc(COCC2CCN(Cc3ccccn3)CC2)cc1.O=C(O)C(=O)O | -21.79%
CN1CCN(C(=O)c2cnsn2)c2cc(F)ccc21 | 57.04%
Cc1ccc(CN2CCn3c(CNC(=O)c4cccn4C)cnc3C2)s1.O=C(O)C(F)(F)F | 7.209%
CNc1cc(CCNC(=O)CC(C)C)nc(-c2ccccn2)n1 | 36.61%
O=C(Cc1ccccc1F)N1C[C@@H]2COC[C@]2(COc2cccnc2)C1.O=C(O)C(F)(F)F | -4.707%
CC1CCCCN1C(=O)CN1CCN(c2ccc3nncn3n2)CC1 (configuration not stated) | 5.269%
Cc1noc(NC(=O)CCNC(=O)c2ccc(Br)cc2)n1 | -35.97%
Cc1ccccc1CN1C[C@@H]2COC[C@]2(CNC(=O)C2CCC2)C1.O=C(O)C(F)(F)F | 17.62%
CCOCC1CN(Cc2cnn(C)c2)Cc2c1cnn2CC.O=C(O)C(F)(F)F (configuration not stated) | -24.32%
CC(=O)c1cc(CN2C[C@H]3CC[C@@H]2CN(S(=O)(=O)N(C)C)C3)cs1 | -20.68%
Cc1noc(C)c1CNc1c(N2CCCC2)cccc1N1CCCC1 | 65.01%

SMILES | Percent Effect
Cc1ncsc1C(=O)N1CCCCC1c1cc2nc(C)c(C)c(O)n2n1 (configuration not stated) | -18.91%
CCCNC(=O)c1cc2c(s1)CCN2C(=O)CN(C)C.O=C(O)C(F)(F)F | 1.454%
Cc1ccoc1C(=O)N1CCc2ccc(=O)n(CCN(C)C)c2CC1.O=C(O)C(F)(F)F | -10.47%
Cc1csc2ncc(-c3ccnc(N4CCC[C@@H]4CO)n3)c(=O)n12 | -11.68%
Cc1cc(C[C@@H]2CCC[C@H]2NCc2cc(F)ccc2F)on1.O=C(O)CC(O)(CC(=O)O)C(=O)O | -16.01%
CNCC(=O)N1CCCC(c2nccnc2Oc2cccc(F)c2)C1.Cl (configuration not stated) | -3.012%
CS(=O)(=O)NCc1cc(=O)n2c(n1)CN(CC1CC1)CCC2.O=C(O)C(F)(F)F | 5.307%
CNC(=O)C1CNCCN1C(=O)c1ccc(C(F)(F)F)nc1C.Cl (configuration not stated) | 13.87%
O=C(O)C(F)(F)F.c1cnc(N2Cc3nccn3CC(COc3cccnc3)C2)nc1 (configuration not stated) | -4.281%
CC(C)C(=O)N1CCC(C)(c2cc(O)[nH]n2)CC1 | 1.922%
CS(=O)(=O)N[C@@H]1CN(C(=O)c2cc3ccccc3s2)C[C@H]1O | 101.8%
Cc1ccc(Cl)cc1N1CCC(CNC(=O)CC(F)(F)F)C1 (configuration not stated) | 28.09%
CC(=O)N1CCN(Cc2nccs2)CC2(CC(=O)N(C)C2)C1.O=C(O)C(F)(F)F (configuration not stated) | -21.46%
CCn1cncc1CN(Cc1ccc(OC)cc1OC)CC1CCCO1.O=C(O)CC(O)(CC(=O)O)C(=O)O (configuration not stated) | -14.56%
COCC(=O)N1C[C@@H](OCc2ccncc2)[C@@H]2OCCC[C@@H]21.O=C(O)C(F)(F)F | -15.14%
COc1ccc(C2CCCCCN2S(C)(=O)=O)cc1 (configuration not stated) | -12.37%
C=C1C(C)(C)[C@H]2CC[C@]1(C(=O)N1CCC(n3cc(CO)nn3)CC1)C2 | 11.02%
CC(=O)N1C[C@@H]2CC[C@H](C1)N(S(=O)(=O)c1cc(F)ccc1C)C2 | -2.155%
CCN1Cc2cc(F)ccc2N(CC(O)C(F)(F)F)CCC1=O (configuration not stated) | 51.9%
O=C(NCCNc1ncccn1)Nc1cc(C(F)(F)F)c[nH]c1=O | -2.019%
O=C(CCN1CCN(c2ccc3nncn3n2)CC1)N1CCCCC1 | -7.972%
COCC(=O)NC[C@H]1CC[C@H](c2ccnc3ncnn32)CC1 | 20.19%
CCCc1nc(N2CCCN3CCC[C@H]3C2)c2cnn(C)c2n1 | -9.904%

SMILES | Percent Effect
CC(C)NC(=O)CC1COC2(CCN(Cc3cccnc3)CC2)C1.O=C(O)C(F)(F)F.O=C(O)C(F)(F)F (configuration not stated) | -3.493%
Cc1ccc(CNC(CN2CCN(C)CC2)c2ccccc2)cc1C (configuration not stated) | 7.265%
COc1cc(CNCc2ccnc(N3CCCC3)c2)cc(OC)c1.Cl | 5.029%
CCOc1ccc(CNCC(O)c2ccccc2)cc1Cl.Cl (configuration not stated) | 35.2%
CCN(Cc1nc(COC)no1)C(=O)CCn1c(C)cc2ccccc21 | 35.71%
CCn1cc(NC(=O)c2cccc(CN3C[C@@H](C)O[C@@H](C)C3)c2)nn1 | 87.48%
Cc1ccc(C(CCNCCCN(C)C)C2CCOC(C)(C)C2)cc1.O=C(O)C(=O)O (configuration not stated) | -7.6%
O=S(=O)(CCc1ccccc1)Cc1nc(C2CC2)no1 | 59.77%
CC(C)(CO)NCc1ccc(OCc2ccc3c(c2)OCCO3)cc1.Cl | -22.54%
Cc1cccc2c1OCCCC2NCc1nccn1Cc1ccccc1 (configuration not stated) | 104.4%
CC(C)C[C@H](N)c1nnc(SCC(=O)Nc2ccc(Br)cc2)o1.Cl | 9.958%
CCNc1ncc(CN(CCN(C)C)Cc2ccc(C)s2)cn1 | 2.161%
Cc1cnccc1CN1CC[C@H](Oc2cccc(F)c2)[C@@](C)(O)C1 | 101.8%
C[C@@H]1CN(Cc2c[nH]c(CC3CCCC3)n2)CC[C@]1(C)O | -1.066%
Cc1cnc(CN(C)C2CCN(Cc3nc4ccccc4o3)C2)o1 (configuration not stated) | -16.63%
CCc1noc(CNc2nc(-c3cccnc3)nc3c2CCNCC3)n1 | -6.144%
c1csc(CN2CCCN(c3ccc(Cn4ccnc4)cn3)CC2)c1 | -13.19%
Cc1nc(CN2CCCC2c2ccsc2)nc2ccccc12 (configuration not stated) | 40.46%
O=c1[nH]c(CCN2CCCC2Cn2cccn2)nc2ccccc12 (configuration not stated) | 50.72%
CC(C)C(C)NC(=O)c1ncn2c1CN(C)S(=O)(=O)c1ccccc1-2.O=C(O)C(F)(F)F (configuration not stated) | -5.107%
Cc1csc(CN(C)C2CCN(c3sccc3C#N)C2=O)n1 (configuration not stated) | -26.99%
O=C(CC1CCCO1)NCCCC(=O)Nc1ccc(Cl)cc1 (configuration not stated) | 63.53%
COCC1CN(S(=O)(=O)N(C)C)Cc2ncn(CC3CC3)c21.O=C(O)C(F)(F)F (configuration not stated) | -32.61%
